Data from PubChem BioAssay (NCATS).
Records with an inconclusive call do not appear. A call without a number means that no potency is given here. Calls of active or inactive are those of the source. The call rests on the fitted dose curve; in most records, active means well fitted curve in the direction sought with a large enough effect; inconclusive means small, poorly fitted or top-dose-only effect, or another doubt; inactive means no such curve, though single readings can be large; an effect the other way counts as inactive or inconclusive.

Biological target: Rap guanine nucleotide exchange factor 3 (Homo sapiens) (UniProt O95398)
Test: Confirmatory qHTS for antagonist of cAMP-regulated guanine nucleotide exchange factor 3 (EPAC1) (AID 1645880); further: nearly all actives have a fitted effect of over 55% in size
Details: EPAC1 Rap1B-BODIPY-GDP exchange, fluorescence; series mostly up to 115 µM
Method in brief: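 Released BODIPY-GDP fluoresces less than Rap1-bound BODIPY-GDP; the signal is followed at 480/540 nm at 5-min intervals over 30 min, after 5 min at room temperature. Reactions contain 100 nM EPAC1, 250 nM RAP1B-BODIPY-GDP and 50 uM GDP; results are normalized to ATA and DMSO.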
Potency means the concentration at half of the fitted maximal effect.

Chain of Rap guanine nucleotide exchange factor 3 (Homo sapiens) (O95398 whole entry, looked up): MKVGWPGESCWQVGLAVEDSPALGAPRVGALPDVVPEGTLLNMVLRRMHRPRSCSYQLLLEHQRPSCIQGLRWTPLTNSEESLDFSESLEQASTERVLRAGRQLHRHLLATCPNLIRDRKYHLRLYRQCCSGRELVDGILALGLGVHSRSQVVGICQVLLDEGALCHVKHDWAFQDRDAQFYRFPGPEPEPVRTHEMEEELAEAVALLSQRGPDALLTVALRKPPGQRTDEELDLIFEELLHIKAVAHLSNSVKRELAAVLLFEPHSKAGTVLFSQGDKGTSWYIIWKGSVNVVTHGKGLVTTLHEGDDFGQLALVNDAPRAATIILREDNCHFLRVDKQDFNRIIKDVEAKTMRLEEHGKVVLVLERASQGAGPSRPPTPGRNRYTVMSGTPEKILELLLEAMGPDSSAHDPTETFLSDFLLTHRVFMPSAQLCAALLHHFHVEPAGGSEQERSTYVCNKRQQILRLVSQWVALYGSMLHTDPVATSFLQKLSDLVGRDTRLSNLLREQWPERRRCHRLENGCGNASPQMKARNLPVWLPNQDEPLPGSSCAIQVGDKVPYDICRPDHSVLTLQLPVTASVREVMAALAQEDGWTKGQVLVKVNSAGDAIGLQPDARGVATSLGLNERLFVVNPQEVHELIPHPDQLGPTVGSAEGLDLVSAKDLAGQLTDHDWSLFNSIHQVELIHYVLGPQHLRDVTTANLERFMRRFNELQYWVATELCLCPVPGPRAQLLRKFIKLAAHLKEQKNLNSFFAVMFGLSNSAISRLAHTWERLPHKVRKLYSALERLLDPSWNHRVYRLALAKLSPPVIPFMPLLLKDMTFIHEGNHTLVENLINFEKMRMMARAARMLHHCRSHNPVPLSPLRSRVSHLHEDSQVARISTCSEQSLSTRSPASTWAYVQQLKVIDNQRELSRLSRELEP

How did the Potency turn out when `COc1ccc2ccccc2c1C(=O)/C=C\c1ccoc1` was run?
The Potency was 42.6 µM (active).

`Oc1ccc(-c2c(-c3ccsc3)sc3ccccc23)cc1` was tested. Which Potency did it give?
Its Potency is “inactive”.

With `CC(C)CC1C(=O)N(Cc2cn(CCC3OCCO3)nn2)CCS(=O)(=O)N1Cc1ccc(-c2ccc(F)cc2)cc1` (stereo not given) as the compound, how does the Potency read?
Its Potency is “inactive”.

With `CC(CCc1ccccc1)NC(=O)C1CCN(C(=O)c2sccc2-n2cccc2)CC1` (stereo not given) as the compound, how does the Potency read?
Its Potency is “inactive”.

`O=C1C=C(N2CCCCC2)c2ccccc2C1=O` was tested. Which Potency did it give?
Its Potency is 25.1 µM (active).

With `COc1ccc(-n2nnnc2SCC(=O)c2ccc(O)c(O)c2)cc1` as the compound, how does the Potency read?
The Potency was 9.53 µM (active).

With `COC1C(CO)OC(n2c3c(Cl)cccc3c3c4c(c5c6cccc(Cl)c6[nH]c5c32)C(=O)NC4=O)C(O)C1O` (stereo not given) as the compound, how does the Potency read?
Its Potency is “inactive”.

`COc1ccc(-c2nn(-c3ccccc3)cc2/C=N/n2cnnc2)cc1OC` was tested. Which Potency did it give?
The Potency was “inactive”.

For `C#CCOCCOCCOCCNc1nc(N2CCN(C(=O)[C@H](Cc3cc4ccccc4[nH]3)n3cc([C@@H](N)Cc4ccc(O)cc4)nn3)CC2)nc(N2CCN(C(=O)[C@H](Cc3cc4ccccc4[nH]3)n3cc([C@@H](N)CC(C)C)nn3)CC2)n1`, which Potency is on record?
Its Potency is 44.7 µM (active).

How did the Potency turn out when `COc1ccc(CCNC(=O)CSc2nc3nc(C)c(Cc4ccc(C)cc4)c(C)n3n2)cc1OC` was run?
The Potency was “inactive”.

Which Potency does the source give for `Cc1cccc(C(=O)Nc2cccc(C(=O)OCc3cc(=O)n4c5c(sc4n3)CCCC5)c2)c1` here?
The Potency was “inactive”.

`CN(C)C(CNS(=O)(=O)c1ccc(Cl)cc1)c1cccnc1` (stereo not given) was tested. Which Potency did it give?
The Potency was “inactive”.

For `O=C(O)c1[nH]c2ccccc2c1C(c1cc(Cl)cc([N+](=O)[O-])c1O)c1c(C(=O)O)[nH]c2ccccc12`, which Potency is on record?
Its Potency is 37.9 µM (active).

Which Potency does the source give for `Cn1c(SCc2c(Cl)cccc2Cl)nnc1-c1ccc2nonc2c1` here?
Its Potency is “inactive”.

`COc1cc2c(cc1OC)C(c1ccccc1)N(C(=O)c1ccco1)CC2` (stereo not given) was tested. Which Potency did it give?
The Potency was “inactive”.

With `NNc1nc2c(Cl)cccc2s1` as the compound, how does the Potency read?
Its Potency is “inactive”.

With `CC1CCN(c2ccc3c(c2)S(=O)(=O)c2ccccc2C3=O)CC1` as the compound, how does the Potency read?
The Potency was “inactive”.

For `COc1ccc(-c2n[nH]c3c2C(c2ccc(Cl)cc2Cl)NC3=O)cc1` (stereo not given), which Potency is on record?
Its Potency is “inactive”.

Which Potency does the source give for `COc1cc(NC(=S)NCCC(c2ccccc2)c2ccccc2)cc(OC)c1` here?
Its Potency is “inactive”.

How did the Potency turn out when `O=C(Cc1ccccc1Cl)Nc1ccc(S(=O)(=O)Nc2nccs2)cc1` was run?
The Potency was “inactive”.

With `Cc1ccc(S(=O)(=O)N2[C@@H](c3ccc(Br)cc3)C(C(=O)O)=CC[C@H]2c2ccc(Cl)c(Cl)c2)cc1` as the compound, how does the Potency read?
The Potency was 67.5 µM (active).

Which Potency does the source give for `CC1CC1C(=O)OCC(=O)NNC(=O)COc1ccc(Br)cc1` (stereo not given) here?
Its Potency is “inactive”.

How did the Potency turn out when `Cc1cn2c(=O)cc(COC(=O)c3ccc(NC(=O)C(C)Oc4ccccc4)cc3)nc2s1` (stereo not given) was run?
Its Potency is “inactive”.

For `Cc1ccc(OCCn2cccn2)c(C)c1`, which Potency is on record?
The Potency was “inactive”.

`Cc1ccc2c(c1)c1c(c(=O)n(-c3cccc(Cl)c3)c(=O)n1C)n2C` was tested. Which Potency did it give?
The Potency was “inactive”.

How did the Potency turn out when `Cn1c2ccccc2c2cc(/C=N/NC(=O)c3cc(O)ccc3O)ccc21` was run?
The Potency was 25.1 µM (active).

For `CCSc1nc2ccccc2c(=O)n1C1CCOC(C)(C)C1` (stereo not given), which Potency is on record?
The Potency was “inactive”.

With `Cn1c(=O)c2c(-c3ccccc3Br)n(CCc3ccccc3)cc2n(C)c1=O` as the compound, how does the Potency read?
Its Potency is “inactive”.

`CCCc1[nH]nc2c1C(c1cccnc1)C(C#N)=C(N)O2` (stereo not given) was tested. Which Potency did it give?
The Potency was “inactive”.

How did the Potency turn out when `CCc1ccccc1Oc1nc(NC(C)C)nc2ccsc12` was run?
Its Potency is “inactive”.

With `CCCOC(=O)c1c(-c2ccccc2)c(-c2ccccc2)nn(C)c1=O` as the compound, how does the Potency read?
Its Potency is “inactive”.

With `CCN1/C(=C/C(C)=C/c2sc3ccccc3[n+]2CC)Sc2ccccc21` as the compound, how does the Potency read?
The Potency was 50.1 µM (active).

How did the Potency turn out when `Cc1ccc(NC(=O)C2CCN(S(=O)(=O)c3ccc4c(c3)OCCCO4)CC2)nc1` was run?
Its Potency is “inactive”.

For `NC(=O)C1CCN(C(=O)Nc2csc3ccccc23)CC1`, which Potency is on record?
Its Potency is “inactive”.

With `OC1CCN(c2c3c(nc4cc(-c5cccc(F)c5)nn24)CCCC3)CC1` as the compound, how does the Potency read?
The Potency was “inactive”.

With `CCN1C(=O)/C(=C/c2ccc(N3CCCC3)cc2)NC1=S` as the compound, how does the Potency read?
The Potency was “inactive”.

For `CC1(C)OCC(C2CC(c3ccccc3)NS(=O)(=O)O2)O1` (stereo not given), which Potency is on record?
The Potency was “inactive”.

How did the Potency turn out when `C/C(=N\N1C(=O)c2ccccc2NC1c1ccco1)c1ccccc1O` (stereo not given) was run?
Its Potency is 75.7 µM (active).

With `O=C(O)CCn1cc(/C=C2\NC(=S)N(c3ccccc3)C2=O)c(-c2ccc(Br)cc2)n1` as the compound, how does the Potency read?
The Potency was “inactive”.

Which Potency does the source give for `CC1(C)CC(=O)C=C(c2ccc(F)cc2OCc2ccccc2)C1` here?
Its Potency is “inactive”.

Biological target: Rap guanine nucleotide exchange factor 3 (Homo sapiens) (UniProt O95398)
Test: Confirmatory qHTS for agonist of cAMP-regulated guanine nucleotide exchange factor 3 (EPAC1) (AID 1645881); further: nearly all actives have a fitted effect of over 75% in size
Details: EPAC1 Rap1B BODIPY-GDP exchange fluorescence; series mostly up to 154 µM

For `COc1ccc2ccccc2c1C(=O)/C=C\c1ccoc1`, which Potency is on record?
The Potency was “inactive”.

For `Oc1ccc(-c2c(-c3ccsc3)sc3ccccc23)cc1`, which Potency is on record?
The Potency was “inactive”.

For `CC(C)CC1C(=O)N(Cc2cn(CCC3OCCO3)nn2)CCS(=O)(=O)N1Cc1ccc(-c2ccc(F)cc2)cc1` (stereo not given), which Potency is on record?
Its Potency is “inactive”.

How did the Potency turn out when `CC(CCc1ccccc1)NC(=O)C1CCN(C(=O)c2sccc2-n2cccc2)CC1` (stereo not given) was run?
Its Potency is “inactive”.

How did the Potency turn out when `O=C1C=C(N2CCCCC2)c2ccccc2C1=O` was run?
The Potency was “inactive”.

How did the Potency turn out when `COc1ccc(-n2nnnc2SCC(=O)c2ccc(O)c(O)c2)cc1` was run?
The Potency was “inactive”.

How did the Potency turn out when `COC1C(CO)OC(n2c3c(Cl)cccc3c3c4c(c5c6cccc(Cl)c6[nH]c5c32)C(=O)NC4=O)C(O)C1O` (stereo not given) was run?
Its Potency is “inactive”.

With `COc1ccc(-c2nn(-c3ccccc3)cc2/C=N/n2cnnc2)cc1OC` as the compound, how does the Potency read?
Its Potency is “inactive”.

`C#CCOCCOCCOCCNc1nc(N2CCN(C(=O)[C@H](Cc3cc4ccccc4[nH]3)n3cc([C@@H](N)Cc4ccc(O)cc4)nn3)CC2)nc(N2CCN(C(=O)[C@H](Cc3cc4ccccc4[nH]3)n3cc([C@@H](N)CC(C)C)nn3)CC2)n1` was tested. Which Potency did it give?
Its Potency is “inactive”.

How did the Potency turn out when `COc1ccc(CCNC(=O)CSc2nc3nc(C)c(Cc4ccc(C)cc4)c(C)n3n2)cc1OC` was run?
The Potency was “inactive”.

`Cc1cccc(C(=O)Nc2cccc(C(=O)OCc3cc(=O)n4c5c(sc4n3)CCCC5)c2)c1` was tested. Which Potency did it give?
Its Potency is “inactive”.

`CN(C)C(CNS(=O)(=O)c1ccc(Cl)cc1)c1cccnc1` (stereo not given) was tested. Which Potency did it give?
The Potency was “inactive”.

How did the Potency turn out when `O=C(O)c1[nH]c2ccccc2c1C(c1cc(Cl)cc([N+](=O)[O-])c1O)c1c(C(=O)O)[nH]c2ccccc12` was run?
The Potency was “inactive”.

`Cn1c(SCc2c(Cl)cccc2Cl)nnc1-c1ccc2nonc2c1` was tested. Which Potency did it give?
The Potency was “inactive”.

`COc1cc2c(cc1OC)C(c1ccccc1)N(C(=O)c1ccco1)CC2` (stereo not given) was tested. Which Potency did it give?
The Potency was “inactive”.

With `NNc1nc2c(Cl)cccc2s1` as the compound, how does the Potency read?
The Potency was “inactive”.

For `CC1CCN(c2ccc3c(c2)S(=O)(=O)c2ccccc2C3=O)CC1`, which Potency is on record?
The Potency was 112 µM (active).

How did the Potency turn out when `COc1ccc(-c2n[nH]c3c2C(c2ccc(Cl)cc2Cl)NC3=O)cc1` (stereo not given) was run?
The Potency was “inactive”.

For `COc1cc(NC(=S)NCCC(c2ccccc2)c2ccccc2)cc(OC)c1`, which Potency is on record?
Its Potency is “inactive”.

For `O=C(Cc1ccccc1Cl)Nc1ccc(S(=O)(=O)Nc2nccs2)cc1`, which Potency is on record?
The Potency was “inactive”.

With `Cc1ccc(S(=O)(=O)N2[C@@H](c3ccc(Br)cc3)C(C(=O)O)=CC[C@H]2c2ccc(Cl)c(Cl)c2)cc1` as the compound, how does the Potency read?
The Potency was “inactive”.

How did the Potency turn out when `CC1CC1C(=O)OCC(=O)NNC(=O)COc1ccc(Br)cc1` (stereo not given) was run?
Its Potency is “inactive”.

How did the Potency turn out when `Cc1cn2c(=O)cc(COC(=O)c3ccc(NC(=O)C(C)Oc4ccccc4)cc3)nc2s1` (stereo not given) was run?
Its Potency is “inactive”.

With `Cc1ccc(OCCn2cccn2)c(C)c1` as the compound, how does the Potency read?
The Potency was “inactive”.

For `Cc1ccc2c(c1)c1c(c(=O)n(-c3cccc(Cl)c3)c(=O)n1C)n2C`, which Potency is on record?
The Potency was “inactive”.

Which Potency does the source give for `Cn1c2ccccc2c2cc(/C=N/NC(=O)c3cc(O)ccc3O)ccc21` here?
The Potency was “inactive”.

With `CCSc1nc2ccccc2c(=O)n1C1CCOC(C)(C)C1` (stereo not given) as the compound, how does the Potency read?
The Potency was “inactive”.

With `Cn1c(=O)c2c(-c3ccccc3Br)n(CCc3ccccc3)cc2n(C)c1=O` as the compound, how does the Potency read?
Its Potency is “inactive”.

`CCCc1[nH]nc2c1C(c1cccnc1)C(C#N)=C(N)O2` (stereo not given) was tested. Which Potency did it give?
The Potency was “inactive”.

With `CCc1ccccc1Oc1nc(NC(C)C)nc2ccsc12` as the compound, how does the Potency read?
The Potency was “inactive”.

For `CCCOC(=O)c1c(-c2ccccc2)c(-c2ccccc2)nn(C)c1=O`, which Potency is on record?
The Potency was “inactive”.

With `CCN1/C(=C/C(C)=C/c2sc3ccccc3[n+]2CC)Sc2ccccc21` as the compound, how does the Potency read?
Its Potency is “inactive”.

Which Potency does the source give for `Cc1ccc(NC(=O)C2CCN(S(=O)(=O)c3ccc4c(c3)OCCCO4)CC2)nc1` here?
The Potency was “inactive”.

For `NC(=O)C1CCN(C(=O)Nc2csc3ccccc23)CC1`, which Potency is on record?
The Potency was “inactive”.

For `OC1CCN(c2c3c(nc4cc(-c5cccc(F)c5)nn24)CCCC3)CC1`, which Potency is on record?
The Potency was “inactive”.

Which Potency does the source give for `CCN1C(=O)/C(=C/c2ccc(N3CCCC3)cc2)NC1=S` here?
The Potency was “inactive”.

`CC1(C)OCC(C2CC(c3ccccc3)NS(=O)(=O)O2)O1` (stereo not given) was tested. Which Potency did it give?
The Potency was “inactive”.

`C/C(=N\N1C(=O)c2ccccc2NC1c1ccco1)c1ccccc1O` (stereo not given) was tested. Which Potency did it give?
Its Potency is “inactive”.

`O=C(O)CCn1cc(/C=C2\NC(=S)N(c3ccccc3)C2=O)c(-c2ccc(Br)cc2)n1` was tested. Which Potency did it give?
The Potency was “inactive”.

`CC1(C)CC(=O)C=C(c2ccc(F)cc2OCc2ccccc2)C1` was tested. Which Potency did it give?
Its Potency is “inactive”.
